# Source: PubChem BioAssay AID720690 (Broad Institute, 2013)
# Potency and affinity values are given separately. Unmarked numbers belong to inactive results.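 Rule for the calls: active = every repeat run showing a signal drop whose fitted half-maximal concentration is at most twice the top tested concentration; inconclusive = repeat runs disagree, or flat partial drop, or poor fit; inactive = the rest.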
# Assay: general mammalian cell viability loss – activator set, cherry-pick, cytotoxicity control for miR-122 modulator project, dose response (AID 720690);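 note: 0% = neutral control wells and -100% = MG132 cytotoxic control wells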
# Settings: HEK293T viability, CellTiter-Glo luminescence, 48 h; series mostly up to 26 µM; activity change, negative = cytotoxicity: at the top concentration
row,SMILES,"activity change, negative = cytotoxicity"
1,CNC(=O)C[C@@H]1CC[C@H]2[C@@H](COc3ccc(NC(=O)NC(C)C)cc3C(=O)N2C)O1,-0.66% [at 23.5 µM]
2,C/C=C/c1ccc([C@H]2[C@@H](CO)N[C@@H]2CN(C(=O)c2ccccc2F)C(C)C)cc1,-11.2%
3,CCCC(=O)Nc1ccc2c(c1)C(=O)N(C)[C@@H]1CC[C@@H](CC(=O)NCC(F)(F)F)O[C@H]1CO2,1.75%
4,COCC(=O)NC[C@@H]1[C@H](c2ccc(C3=CCCC3)cc2)[C@@H](CO)N1C(=O)C1CC1,-14.2% [at 23.5 µM]
5,CCCC(=O)Nc1ccc2c(c1)C(=O)N(C)[C@@H]1CC[C@H](CC(=O)N3CCc4ccccc4C3)O[C@H]1CO2,-5.47%
6,COc1ccc(-c2nc(NC(=O)CSc3nnc(C)s3)ns2)cc1,19.9%
7,Cc1ccc(-c2ccc3c(c2)O[C@H](CN(C)C(=O)CC2CC2)[C@H](C)CN([C@@H](C)CO)S3(=O)=O)cc1,-17.2%
8,CN1C(=O)c2cc(NC(=O)c3ccno3)ccc2OC[C@H]2O[C@@H](CC(=O)NCC3CC3)CC[C@@H]21,-4.86%
9,COCCNC(=O)C[C@H]1CC[C@@H]2[C@H](COc3ccc(NC(=O)c4cnccn4)cc3C(=O)N2C)O1,-7.42% [at 23.5 µM]
10,CCCC(=O)Nc1ccc2c(c1)C(=O)N(C)[C@@H]1CC[C@H](CC(=O)NCc3cccc(F)c3)O[C@H]1CO2,-22.4%
11,C/C=C/c1ccc2c(c1)O[C@H](CN(C)C(=O)Cc1cccnc1)[C@H](C)CN([C@H](C)CO)S2(=O)=O,-6.67%
12,O=C(Nc1ccccc1F)N1C[C@H]2[C@@H](c3ccccc31)[C@@H](CO)N2C(=O)C1CC1,-1.84%
13,C/C=C/c1ccc([C@H]2[C@@H](CO)N(Cc3ccccn3)[C@H]2CNC(=O)CC)cc1,-6.36%
14,C[C@@H]1CN([C@@H](C)CO)S(=O)(=O)c2ccc(C#Cc3ccncc3)cc2O[C@@H]1CN(C)C(=O)Nc1ccc2c(c1)OCO2,-19.2%
15,C[C@H]1CN([C@@H](C)CO)C(=O)c2cc(C#Cc3cccnc3)cnc2O[C@H]1CN(C)S(=O)(=O)c1ccccc1F,-5.37%
16,CN1C(=O)c2cc(NC(=O)c3ccc4c(c3)OCO4)ccc2OC[C@H]2O[C@H](CC(=O)O)CC[C@@H]21,1.22%
17,C[C@@H]1CN([C@H](C)CO)C(=O)c2cc(-c3cccc(C#N)c3)cnc2O[C@H]1CN(C)C(=O)C1CCC1,5.68%

row,SMILES,"activity change, negative = cytotoxicity"
1,CCCC#Cc1ccc2c(c1)O[C@H](CN(C)C(=O)COC)[C@H](C)CN([C@@H](C)CO)S2(=O)=O,-6.09%
2,CN1C(=O)c2cc(NC(=O)c3cccs3)ccc2OC[C@@H]2O[C@H](CC(=O)NCC(F)(F)F)CC[C@H]21,-2.83%
3,CCCC(=O)Nc1ccc2c(c1)C(=O)N(C)[C@@H]1CC[C@H](CC(=O)NCCOC)O[C@H]1CO2,-5.25%
4,COCCNC(=O)C[C@H]1CC[C@@H]2[C@@H](COc3ccc(NS(=O)(=O)c4ccc(Cl)cc4)cc3C(=O)N2C)O1,-14.5%
5,C/C=C/c1ccc([C@H]2[C@H](CO)N(C(C)=O)[C@H]2CN(C)C(=O)c2ccccn2)cc1,5.37%
6,Cc1ccc(-c2noc(CCC(=O)Nc3ccccc3C)n2)cc1,1.33%
7,COc1cc2nc(C3CCC3)n(NC(=O)C3CCCC(OC)C3)c(=O)c2cc1OC (stereo not drawn),7.08%
8,COC(=O)C[C@H]1CC[C@@H]2[C@@H](COc3ccc(NC(=O)Nc4cccc(F)c4)cc3C(=O)N2C)O1,-5.97%
9,O=C(Nc1ccccc1F)N1[C@H](CO)[C@@H]2c3ccccc3NC[C@@H]21,-11.2% [at 23.5 µM]
10,CN1C(=O)c2cc(NC(=O)c3ccc(C(F)(F)F)cc3)ccc2OC[C@H]2O[C@H](CC(=O)O)CC[C@@H]21,-8.07%
11,CN(C)CCCNC(=O)C[C@@H]1CC[C@H]2[C@@H](COc3ccc(NC(=O)c4cccc(F)c4)cc3C(=O)N2C)O1,-6.25%
12,CN(C)CCCNC(=O)C[C@H]1CC[C@H]2[C@H](COc3ccc(NC(=O)c4cccc(F)c4)cc3C(=O)N2C)O1,-18.8%
13,COCCNC(=O)C[C@@H]1CC[C@@H]2[C@H](COc3ccc(NS(=O)(=O)c4ccc(Cl)cc4)cc3C(=O)N2C)O1,-19.3%
14,CCNC(=O)C[C@H]1CC[C@@H]2[C@@H](COc3ccc(NC(=O)c4cccc(C(F)(F)F)c4)cc3C(=O)N2C)O1,-8.55%
15,CN1C(=O)c2cc(NC(=O)c3cccs3)ccc2OC[C@H]2O[C@H](CC(=O)NCCN3CCCCC3)CC[C@@H]21,4.88%
16,C[C@@H]1CN([C@H](C)CO)S(=O)(=O)c2ccc(C3=CCCC3)cc2O[C@@H]1CN(C)C(=O)c1ccc(F)cc1,-21.9%
